Screening results from PubChem.
DRD3 agonist: D3 dopamine receptor (human) agonism. max activation, %. 410,000 tested, 0.58% active. P35462. D3R DiscoveRx beta-arrestin cells, luminescence, 90 min; in the data active = max activation above about 30%
Target sequence (P35462 whole entry, looked up): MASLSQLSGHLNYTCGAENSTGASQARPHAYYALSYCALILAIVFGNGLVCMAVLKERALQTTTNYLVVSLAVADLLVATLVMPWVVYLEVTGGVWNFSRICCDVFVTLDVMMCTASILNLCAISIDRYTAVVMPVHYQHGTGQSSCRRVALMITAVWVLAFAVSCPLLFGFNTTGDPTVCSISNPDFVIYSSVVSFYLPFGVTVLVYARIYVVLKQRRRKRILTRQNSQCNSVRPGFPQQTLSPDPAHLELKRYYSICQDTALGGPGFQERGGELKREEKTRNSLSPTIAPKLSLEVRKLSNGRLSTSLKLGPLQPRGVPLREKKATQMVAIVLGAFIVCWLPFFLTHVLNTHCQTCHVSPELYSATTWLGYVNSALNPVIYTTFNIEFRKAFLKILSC
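Agonist mode: compounds and dopamine controls were applied to plated cells for 90 min at 37 degrees C after an overnight attachment at 1500 cells/well. Luminescent read-out followed 30 - 60 minutes at room temperature with DiscoveRx detection reagent.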
IL1B secr inh: inflammasome signaling inhibition, IL-1 beta readout | THP-1 LPS/ATP IL-1B secretion, AlphaLISA, 16 h; hits give low values | activity change, % at 57.5 µM | 360,000 tested, 4.7% active | AID 743279; in the data active = activity change below about -50%; inconclusive = mostly about -30% to -49%
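THP-1 cells pretreated 1 hr with compounds (up to 57.5 uM final), then stimulated with LPS (250 ng/mL final) plus ATP (1.25 mM final); secreted IL-1B measured by AlphaLISA after 16 hr, decreased signal indicating inhibition.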
DRD3 antagonist: blocks the human D3 dopamine receptor. D3R cells, DiscoveRx beta-arrestin luminescence, antagonist mode; hits give low values. max response, negative = inhibition, %. 360,000 tested, 2.5% active. AID 652054; in the data active = max response below about -50%; inconclusive = no clear call, values can overlap the other calls
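Cells expressing the human receptor were seeded at 1500 cells/well, incubated overnight at 37 degrees C in 5% CO2, then exposed to library compounds with dopamine controls for 90 minutes at 37 degrees C before luminescent detection.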
S2 tox: viability counter-screen for ATXN expression inhibitors | 400,000 tested, 0.49% active | AID 651635 | S2 cells (HEK-293 line with an ATXN2-luciferase reporter) viability, CellTiter-Fluor protease fluorescence, 24 h | Potency, µM (highest dose often 56.7 µM), usual class: cytotoxic; note: nearly all actives have a fitted effect of over 40% in size
Integrin act MD: activators of alpha7 integrin expression for muscular dystrophy; alpha7betagal myoblasts, beta-gal FDG fluorescence, 48 h; Potency, µM (titrated, usually from 38.3 µM), usual class: activators; 350,000 tested, 0.064% active; note: nearly all actives have a fitted effect of over 60% in size
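alpha7betagal+/- myoblasts (passage 13, 250/well) treated 48 h at 37C with compounds at 1:260 dilution of DMSO stock. Lysed, then beta-galactosidase activity read as FDG fluorescence (ex 480/em 540) after 30 min, with pre-read for autofluorescence.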
ATXN2 expr inh: inhibitors of ATXN2 expression; HEK-293 ATXN2-luciferase reporter, luminescence, 24 h; Potency, µM (doses to about 57 µM), usual class: inhibitors; 360,000 tested, 0.72% active; AID 1745845; note: nearly all actives have a fitted effect of over 55% in size
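ATXN2-luciferase reporter cells (luciferase flanked by upstream and downstream ATXN2 gene portions) were treated 24 h at 37 °C with compounds at up to 57 uM. SteadyGlo luminescence gave expression; GF-AFC fluorescence gave viability.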
Numbers stand for hits; 0 = inactive; ? = inconclusive; - = no result shown; ! = not confirmed by another sample. A selection: hits, their analogues and other compounds. The true share with any hit is near 7%. Unless noted, calls come from the whole dose curve; as a rule, active = well fitted curve in the direction sought with a large enough effect; inconclusive = small, poorly fitted or top-dose-only effect, or another doubt; inactive = no such curve, though single readings can be large; an effect the other way counts as inactive or inconclusive.

SMILES	DRD3 agonist	IL1B secr inh	DRD3 antagonist	S2 tox	Integrin act MD	ATXN2 expr inh
CCc1cc(S(N)(=O)=O)cc(CC)c1NC(C)=O	0	0	0	0	0	0
Cc1ccc(SC[C@H](Cc2ccccc2)N2CCN(CCc3ccccc3)CCC2=O)cc1	0	0	-58	0	0	0
CCCCn1nnnc1C(C1CC1)N1CCN(C/C=C/c2ccccc2)CC1 (stereo not drawn)	0	0	-137	0	-	0
Cc1ccc(NC(=O)c2cc(C)n(-c3cccc(C)c3)c2C)cc1	0	-65.6	0	0	0	0
CC1=C/C(=N\OS(=O)(=O)c2ccccc2)C(C)=CC1=O	0	-98	-73	20µM	0	22µM
CCCCn1nc2cc(C(=O)NCc3cc(C(F)(F)F)cc(C(F)(F)F)c3)ccc2c1OC	0	0	0	0	0	0
CNCCC(Oc1ccccc1OC)c1ccccc1 (stereo not drawn)	0	0	0	0	-	0
Cc1ccc(-c2nn(C)c(=O)c3ccccc23)cc1S(=O)(=O)NCCN1CCOCC1	0	0	-53	0	0	0
Cc1cc(C(=O)O/N=C(\N)c2ccc(C(C)(C)C)cc2)no1	0	0	0	0	0	-
CC(C)COc1cccc(C(=O)Nc2ccc(CN3CCOCC3)cc2)c1	0	-81.6	0	0	0	0
CC1CCC(C(C)C)C(OC(=O)Cn2c(-c3ccc(Br)cc3)[n+](C)c3ccccc32)C1 (stereo not drawn)	0	-101	-67!	?	0	?
CCN1CCN(C(=O)c2ccccc2N(Cc2ccccc2)S(=O)(=O)c2ccc(C)cc2)CC1	0	-68	-52	0	0	0
O=[N+]([O-])c1cc(C(F)(F)F)ccc1NCCOc1ccccc1	0	-78	0	0	0	0
C=CCOC(=O)Cn1cnc2c(sc3nc(C)cc(C)c32)c1=O	0	-71	0	0	0	0
CC(C)OP(=O)(OC(C)C)/C(C=O)=N\Nc1ccc([N+](=O)[O-])cc1	0	-90	0	28µM	0	-
COc1ccc(-c2ccc(C(=O)NCc3ccc(N4CCN(C)CC4)cc3)c3occc23)c(C)c1	0	?	0	25µM	-	?
CCOC(=O)/C=C/[C@H]1Cc2ccccc2CO1	0	0	0	0	0	0
Nc1nc(Sc2ccc([N+](=O)[O-])cc2[N+](=O)[O-])n[nH]1	0	0	0	?	0	0
N=c1sccn1CC(=O)NCc1ccc(Cl)cc1Cl	0	0	0	0	0	0
COc1ccc(NC(=O)C2(N(CC(C)C)C(=O)Cn3nnnc3N)CCCCC2)cc1	0	0	0	0	0	0
C=CCOc1ccccc1CN1CCC(Cc2ccccc2)CC1	0	-86.1	-52.4	0	0	0
CCCCCSc1nnc2c(n1)OC(c1cccn1C)N(C(C)=O)c1ccccc1-2 (stereo not drawn)	0	-74.4	0	0	0	0
COc1ccc(OCc2cccc(C(=O)Nn3cc([N+](=O)[O-])cn3)c2)cc1	0	0	-65	0	0	1µM
CCCCNC(=O)[C@@H]1CSC2c3ccc(OC)c(OC)c3C(=O)N21 (stereo partly drawn)	0	0	0	0	0	0
O=C(COc1cc(F)ccc1[N+](=O)[O-])N1N=C(c2cccs2)CC1c1ccco1 (stereo not drawn)	0	0	-55	0	0	0
SMILES	DRD3 agonist	IL1B secr inh	DRD3 antagonist	S2 tox	Integrin act MD	ATXN2 expr inh
FC(F)(F)c1ccc(/C=N/N2CCN(Cc3ccccc3)CC2)cc1	0	-60	0	0	0	0
Cc1cccc(COC[C@H](Cc2ccccc2)N2CCN(C(=O)c3cccc(C)c3)CCC2=O)c1	0	0	0	25µM	-	0
Cc1ccc(S(=O)(=O)CCC(=O)OCC(=O)c2c[nH]c3ccccc23)cc1	33	0	0	0	0	0
CCC(=O)NC(c1cccs1)c1cc([N+](=O)[O-])c2cccnc2c1O (stereo not drawn)	0	0	-69.2	?	0	?
CC1=C(c2ccc(F)cc2)S(=O)(=O)NC1=NCc1ccccc1Cl	0	-	-	-	-	-
O=C(CCc1ccccc1)NC(NC(=S)Nc1ccc(Cl)cc1)C(Cl)(Cl)Cl (stereo not drawn)	0	0	?	-	0	31.6µM
CCC(C)c1ccc(NC(=O)COc2c(F)c(F)c(C(F)(F)F)c(F)c2F)cc1 (stereo not drawn)	0	-77	0	?	0	0
O=C(NCCN1CCOCC1)c1csc2c1CCCCC2	0	0	-52	?	0	0
COc1cccc(CNC23CC4CC(CC(C4)C2)C3)c1OCc1ccccc1	0	-96.5	0	?	0	-
N#C/C(=C/c1ccc(Sc2nc3ccccc3[nH]2)o1)c1cccc(F)c1	0	-94	0	0	0	?
CCCCSc1n[nH]c(N)n1	0	0	0	0	0	-
CCN(CC)c1ccc(/C=C2\C(=O)N(c3nnc(C)c(=O)[nH]3)N=C2C)cc1	0	-97.8	0	0	0	0
Cn1nc(C(F)(F)F)cc1Oc1ncc(C(F)(F)F)cc1Cl	0	0	0	?	0	0
CCNC(=O)C(CCSC)NS(=O)(=O)c1ccc(C)cc1 (stereo not drawn)	0	0	0	0	0	0
COc1ccc(NC(=O)CSCC(=O)N(C)Cc2ccc(Cl)c(Cl)c2)cc1	0	?	0	?	0	0
CC(C)(O)/C=C/C(=O)[C@](C)(O)C1[C@H](O)C[C@@]2(C)C3CC=C4C(C=C(O[C@@H]5O[C@H](CO)[C@@H](O)[C@H](O)[C@H]5O)C(=O)C4(C)C)[C@]3(C)C(=O)C[C@]12C (stereo partly drawn)	0	0	0	0	0	0
O=C(O)Cn1c(C(F)(F)F)nc2ccccc21	0	0	0	0	0	0
COC(=O)c1ccc(NC(=O)C2(S(=O)(=O)c3ccc(C)cc3)CC2)cc1	0	-	-	0	-	0
Cc1nn(C)c2c1c(-c1ccccc1)cc(=O)n2Cc1ccc(F)cc1Cl	0	-	-	0	-	0
O=c1[nH]cnc2c1c(-c1ccccc1)cn2-c1ccc(Br)cc1	0	?	?	0	0	0
O=C(NCc1ccccc1)C(c1ccco1)N1CCN(c2ccccc2F)CC1 (stereo not drawn)	0	-59	0	-	-	-
Cc1ccc(C)c(S(=O)(=O)Nc2ccc(C(=O)NCCCN(C)C)cc2)c1	0	0	0	?	0	-
CC(C)CNC(=O)c1ccc(NC(=O)c2ccccc2[N+](=O)[O-])cc1	0	0	0	0	0	0
Cn1cc(S(=O)(=O)N2CCCCCC2)cc1C(=O)NCc1ccccc1Cl	0	-	-	0	-	0
CCCCOC(=O)C1=C(C)Nc2ncnn2C1c1cccc(OC)c1OC (stereo not drawn)	0	0	0	0	0	0
COc1cc(OC)c(NC(=O)c2noc3c2CSc2ccccc2-3)cc1Cl	34.4	-	-	-	-	-
